Measured values taken from PubChem BioAssay (NCATS).

Test: qHTS drug screen for cell cycle checkpoint inhibitors in PARPi-resistant BRCA-mutant ovarian cancer cell lines. (AID 1963452)
Conditions: PEO1/OlaR viability, CellTiter-Glo luminescence, 96 h; measured here: PEO1 parental Z-AUC; stronger effect = lower value
How it was run: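 PEO1, PEO4 and PEO1/OlaR ovarian cancer cells, 600 per well, exposed 96 h at 37C to a dilution series. Viability read by CellTiter-Glo luminescence, normalized to DMSO and empty wells; activity summarized as Z-AUC.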

Point of comparison: CC1(N2CCC(n3c([C@@H]4CCCNC4)nc4ccccc43)CC2)CCCCCCC1, Z-AUC 0.227. Against it:
- CC(=O)Nc1ccc(OC[C@](C)(O)C(=O)Nc2ccc([N+](=O)[O-])c(C(F)(F)F)c2)cc1 — lower, -0.737
- CCOC(=O)c1c(C(C#N)=CN)c2ccc(Cl)c(Cl)c2n1C — higher, 0.557
- Cc1c(C(=O)Nc2cccc(C(F)(F)F)c2)cc(-c2ccccc2)n1CCCN1CCOCC1 — lower, -0.727
- CC(C)[C@]12O[C@H]1[C@@H]1O[C@]13[C@]1(O[C@H]1C[C@H]1C4=C(CC[C@@]13C)C(=O)OC4)[C@@H]2O — lower, -2.59
- N=c1c2c(-c3ccccc3)c(-c3ccccc3)n(Cc3ccccc3)c2ncn1C1CCC(O)CC1 (configuration not stated) — lower, -0.41
- O=C(N[C@@H](COc1ccc2[nH]c(=O)[nH]c2c1)c1ccccc1)c1cccn(Cc2ccc(F)c(F)c2)c1=O — lower, 0.00624
- O=C(NCC1CCOCC1)c1cnc(Nc2ccc(Cl)cc2Cl)nc1C(F)(F)F — higher, 0.764
- O=C(Oc1ccc([N+](=O)[O-])cc1)N1CCN(Cc2cccc(Oc3ccccc3)c2)CC1 — higher, 1.12
- CCN(CC)C(=O)c1ccc(C2=CC3(CCNCC3)Oc3cccc(O)c32)cc1 — higher, 0.834
- Cc1[nH]nc2ccc(-c3cncc(OC[C@@H](N)Cc4c[nH]c5ccccc45)c3)cc12 — lower, -1.86
- COc1ccc(C(=O)c2c(C)n(CCN3CCOCC3)c3cc(I)ccc23)cc1 — lower, -0.515
- O=C(N[C@H]1CN2CCC1CC2)c1ccc(Cl)cc1 — higher, 0.355
- CN1CCN(c2ccc([N+](=O)[O-])c3no[n+]([O-])c23)CC1 — higher, 1.82
- O=c1cccc2n1CC1CNC[C@H]2C1 — higher, 1.98
- CN[C@@H]1Cc2cccc3[nH]c(=O)n(c23)C1 — higher, 1.4
- CC(C)(C)c1cc(C=C(C#N)C#N)cc(Br)c1O — higher, 1.11
- CCNC(=O)CC1N=C(c2ccc(Cl)cc2)c2cc(OC)ccc2-n2c(C)nnc21 (configuration not stated) — higher, 0.653
- CCN1CCN(C(=O)Cc2ccc(Nc3ncc(F)c(Nc4ccc(C(=O)Nc5ccccc5Cl)cc4)n3)cc2)CC1 — lower, -0.415
- CCNC(=O)C[C@@H]1N=C(c2ccc(Cl)cc2)c2cc(OC)ccc2-n2c(C)nnc21 — lower, -0.0106
- CC(C)(O)C(=O)Nc1ccc([N+](=O)[O-])c(C(F)(F)F)c1 — higher, 0.567
- COCC1(CO)C(=O)C2CCN1CC2 (configuration not stated) — higher, 0.336
- COc1ccc(N(C(=O)Oc2c(C)cccc2C)c2ccnc(Nc3ccc(N4CCN(C)CC4)cc3)n2)c(OC)c1 — higher, 0.364
- CCCCCC[C@H]1C(=O)O[C@H](C)[C@H](NC(=O)c2cccc(NC=O)c2O)C(=O)O[C@@H](C)[C@@H]1OC(=O)CC(C)C — lower, -1.96
- CC(C)[C@H]1C(=O)N[C@H](CO)Cc2c[nH]c3cccc(c23)N1C — lower, -0.654
- O=S(=O)(CC1CS1)c1ccc(Oc2ccccc2)cc1 (configuration not stated) — higher, 1.86
- COC1=C[C@@H]2[C@@H]3Cc4ccc(OC)c(O)c4[C@]2(CCN3C)CC1=O — higher, 0.742
- C[C@](O)(COc1ccc(C#N)cc1)C(=O)Nc1ccc(C#N)c(C(F)(F)F)c1 — higher, 0.716
- C/C=C(/C)C(=O)O[C@H]1C(C)=C2[C@H]([C@@H]1OC(=O)CCCCCCC)[C@@](C)(OC(C)=O)C[C@H](OC(=O)CCC)[C@@]1(O)[C@H]2OC(=O)[C@@]1(C)O — lower, -2.42
- COc1ccc2c(c[n+](C)c3c4cc5c(cc4ccc23)OCO5)c1OC — higher, 0.375
- CCOC(=O)Nc1ccc(NCc2ccc(F)cc2)cc1N — lower, 0.0556
- C[C@]12CC[C@H]3[C@@H](CCC4=CC(=O)CC[C@@]43C)[C@H]1CC[C@H]2OC(=O)CCC1CCCC1 — lower, -0.855
- O=C(Oc1ccc([N+](=O)[O-])cc1)N1CCC(C(O)(c2ccc3c(c2)OCO3)c2ccc3c(c2)OCO3)CC1 — higher, 0.266
- O=C(O)CNC(=O)c1c(O)c2ccccc2n(Cc2ccccc2)c1=O — higher, 0.683
- O=c1[nH]c2ccccc2n1C1CCN(Cc2ccc(-c3[nH]c4cc5ncnc5cc4nc3-c3ccccc3)cc2)CC1 — lower, -0.392
- CCCN1CCO[C@@H]2c3cc(O)ccc3OC[C@H]21 — higher, 0.85

Same assay, conditions: PEO1/OlaR viability, CellTiter-Glo luminescence, 96 h; measured here: PEO4 Z-AUC; stronger effect = lower value

Point of comparison: CN[C@@H]1Cc2cccc3[nH]c(=O)n(c23)C1, Z-AUC 1.34. Against it:
- CC(=O)Nc1ccc(OC[C@](C)(O)C(=O)Nc2ccc([N+](=O)[O-])c(C(F)(F)F)c2)cc1 — lower, -0.359
- CCOC(=O)c1c(C(C#N)=CN)c2ccc(Cl)c(Cl)c2n1C — lower, 0.414
- Cc1c(C(=O)Nc2cccc(C(F)(F)F)c2)cc(-c2ccccc2)n1CCCN1CCOCC1 — lower, -1.05
- CC(C)[C@]12O[C@H]1[C@@H]1O[C@]13[C@]1(O[C@H]1C[C@H]1C4=C(CC[C@@]13C)C(=O)OC4)[C@@H]2O — lower, -3.67
- N=c1c2c(-c3ccccc3)c(-c3ccccc3)n(Cc3ccccc3)c2ncn1C1CCC(O)CC1 (configuration not stated) — lower, -0.216
- O=C(N[C@@H](COc1ccc2[nH]c(=O)[nH]c2c1)c1ccccc1)c1cccn(Cc2ccc(F)c(F)c2)c1=O — lower, 0.64
- O=C(NCC1CCOCC1)c1cnc(Nc2ccc(Cl)cc2Cl)nc1C(F)(F)F — lower, 1.04
- CC1(N2CCC(n3c([C@@H]4CCCNC4)nc4ccccc43)CC2)CCCCCCC1 — lower, 0.462
- O=C(Oc1ccc([N+](=O)[O-])cc1)N1CCN(Cc2cccc(Oc3ccccc3)c2)CC1 — higher, 1.4
- CCN(CC)C(=O)c1ccc(C2=CC3(CCNCC3)Oc3cccc(O)c32)cc1 — lower, 0.745
- Cc1[nH]nc2ccc(-c3cncc(OC[C@@H](N)Cc4c[nH]c5ccccc45)c3)cc12 — lower, -2.37
- COc1ccc(C(=O)c2c(C)n(CCN3CCOCC3)c3cc(I)ccc23)cc1 — lower, -0.461
- O=C(N[C@H]1CN2CCC1CC2)c1ccc(Cl)cc1 — lower, -0.659
- CN1CCN(c2ccc([N+](=O)[O-])c3no[n+]([O-])c23)CC1 — lower, 1.04
- O=c1cccc2n1CC1CNC[C@H]2C1 — higher, 1.69
- CC(C)(C)c1cc(C=C(C#N)C#N)cc(Br)c1O — lower, 0.988
- CCNC(=O)CC1N=C(c2ccc(Cl)cc2)c2cc(OC)ccc2-n2c(C)nnc21 (configuration not stated) — lower, 0.806
- CCN1CCN(C(=O)Cc2ccc(Nc3ncc(F)c(Nc4ccc(C(=O)Nc5ccccc5Cl)cc4)n3)cc2)CC1 — lower, -1.09
- CCNC(=O)C[C@@H]1N=C(c2ccc(Cl)cc2)c2cc(OC)ccc2-n2c(C)nnc21 — lower, -0.343
- CC(C)(O)C(=O)Nc1ccc([N+](=O)[O-])c(C(F)(F)F)c1 — lower, 0.85
- COCC1(CO)C(=O)C2CCN1CC2 (configuration not stated) — lower, 0.128
- COc1ccc(N(C(=O)Oc2c(C)cccc2C)c2ccnc(Nc3ccc(N4CCN(C)CC4)cc3)n2)c(OC)c1 — lower, 0.481
- CCCCCC[C@H]1C(=O)O[C@H](C)[C@H](NC(=O)c2cccc(NC=O)c2O)C(=O)O[C@@H](C)[C@@H]1OC(=O)CC(C)C — lower, -1.72
- CC(C)[C@H]1C(=O)N[C@H](CO)Cc2c[nH]c3cccc(c23)N1C — lower, -0.578
- O=S(=O)(CC1CS1)c1ccc(Oc2ccccc2)cc1 (configuration not stated) — higher, 1.74
- COC1=C[C@@H]2[C@@H]3Cc4ccc(OC)c(O)c4[C@]2(CCN3C)CC1=O — lower, 0.886
- C[C@](O)(COc1ccc(C#N)cc1)C(=O)Nc1ccc(C#N)c(C(F)(F)F)c1 — lower, 0.592
- C/C=C(/C)C(=O)O[C@H]1C(C)=C2[C@H]([C@@H]1OC(=O)CCCCCCC)[C@@](C)(OC(C)=O)C[C@H](OC(=O)CCC)[C@@]1(O)[C@H]2OC(=O)[C@@]1(C)O — lower, -2.66
- COc1ccc2c(c[n+](C)c3c4cc5c(cc4ccc23)OCO5)c1OC — lower, 0.195
- CCOC(=O)Nc1ccc(NCc2ccc(F)cc2)cc1N — lower, 0.397
- C[C@]12CC[C@H]3[C@@H](CCC4=CC(=O)CC[C@@]43C)[C@H]1CC[C@H]2OC(=O)CCC1CCCC1 — lower, -0.842
- O=C(Oc1ccc([N+](=O)[O-])cc1)N1CCC(C(O)(c2ccc3c(c2)OCO3)c2ccc3c(c2)OCO3)CC1 — lower, 0.407
- O=C(O)CNC(=O)c1c(O)c2ccccc2n(Cc2ccccc2)c1=O — lower, 0.802
- O=c1[nH]c2ccccc2n1C1CCN(Cc2ccc(-c3[nH]c4cc5ncnc5cc4nc3-c3ccccc3)cc2)CC1 — lower, -0.582
- CCCN1CCO[C@@H]2c3cc(O)ccc3OC[C@H]21 — lower, 0.552
